Bioassay records (PubChem)
Compounds with a hit are over-represented: about 1.5% of the library has one in this group of screens.
BCLXL inh – inhibitors of human Bcl-xL, primary screen, biochemical, fluorescence polarization, HTS. Bcl-2-like protein 1 (Homo sapiens), Q07817. GST-Bcl-xL / FITC-Bim BH3 peptide fluorescence polarization. inhibition, % at 10.9 µM. 0.7% of 320,000 active;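 active = inhibition above the mean of all tested compounds plus 3 SD, cutoff set per campaign, cut at about 30% in these data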;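 note: inhibitors lower millipolarization by displacing the labeled peptide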
Target sequence (Q07817 whole entry, looked up): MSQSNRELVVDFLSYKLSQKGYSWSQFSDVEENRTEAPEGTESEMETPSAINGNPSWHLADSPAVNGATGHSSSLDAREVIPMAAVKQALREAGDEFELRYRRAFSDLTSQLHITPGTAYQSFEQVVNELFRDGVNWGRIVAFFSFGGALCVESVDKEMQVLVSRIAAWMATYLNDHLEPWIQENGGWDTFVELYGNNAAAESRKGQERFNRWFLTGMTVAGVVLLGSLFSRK
GLD-1 TGE inh – GLD-1/TGE RNA complex disruptors, primary screen, biochemical, fluorescence polarization; inhibition, % at 5.96 µM; purified GLD-1 + fluorescein TGE RNA; 0.44% of 320,000 active; AID 2280, 2010; Female germline-specific tumor suppressor gld-1 (Caenorhabditis elegans), Q17339;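 active = percent inhibition above a per-plate cutoff, the plate mean of test compounds plus 3 SD, cut at about 30% in these data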
EBV gp42 block – Epstein-Barr virus gp42 inhibitors, primary screen, biochemical, uHTS, fluorescence polarization. Fluorescence polarization binding assay, mP read-out. inhibition, % (tested at 21.74 µM). 0.42% of 220,000 active. AID 1085, 2008; in the data active = inhibition above about 50%
Target sequence (Q1HVG2 whole entry, looked up): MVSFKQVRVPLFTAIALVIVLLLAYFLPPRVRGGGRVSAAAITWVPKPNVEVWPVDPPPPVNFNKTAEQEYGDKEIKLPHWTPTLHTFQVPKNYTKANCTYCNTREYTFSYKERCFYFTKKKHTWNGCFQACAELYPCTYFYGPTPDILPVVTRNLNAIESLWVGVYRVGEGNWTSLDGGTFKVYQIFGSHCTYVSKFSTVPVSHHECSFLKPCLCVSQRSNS
MEX-5 binding – MEX-5 zinc finger RNA-binding disruptors – biochemical, C. elegans, fluorescence polarization, MLPCN library, primary screen; Zinc finger protein mex-5 (Caenorhabditis elegans), Q9XUB2; MEX-5/FITC-TCR2 RNA binding; active compounds read low; activity score (negative = inhibition of binding), % at 10 µM; 0.38% of 300,000 active; AID 1832, 2009;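 active = inhibition past about -25% in most replicates, and total fluorescence under double the plate's negative control median, limit read from the data; inconclusive = replicates evenly split on the limit, or fluorescence at least double controls; inactive = too little inhibition in most replicates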
eLon inh – inhibitors of E. coli Lon protease, primary screen, biochemical, fluorescence polarization. purified E. coli Lon protease. inhibition, % at 7.94 µM. 0.42% of 360,000 active. AID 602123, 2011; in the data active = inhibition above about 13%, passing the limit was not always enough
MCL1 BIM primary – inhibitors of MCL1 binding to BIM-BH3, primary screen, biochemical, fluorescence polarization; GST-MCL1 / FITC-Bim-BH3 fluorescence polarization; inhibition, % at 10.9 µM; 0.68% of 320,000 active;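 active = inhibition above the mean inhibition of all tested compounds plus 3 SD, set per campaign, cut at about 40% in these data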;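 note: higher means more loss of mP so more displacement of Bim peptide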
BCLXL inh confirm – Bcl-xL inhibitors blocking Bim BH3 binding, confirmation, counter-screen for MCL1 inhibitor project, biochemical, fluorescence polarization; 54% of 1,700 active; AID 2166, 2009; shares compounds with MCL1 BIM primary; inhibition, % at 10.9 µM; GST-Bcl-xL / FITC-Bim BH3 peptide FP binding;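 active = inhibition above a cutoff equal to the mean inhibition of all tested compounds plus 3 SD, cut at about 30% in these data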
MCL1 BIM confirm – inhibitors of MCL1 binding to BIM-BH3, confirmation, biochemical, fluorescence polarization, triplicate; shares compounds with MCL1 BIM primary; GST-MCL1 / FITC-Bim-BH3 fluorescence polarization; inhibition, % at 10.9 µM; 61% of 1,700 active; AID 2168, 2009;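 active = inhibition above the average of all tested compounds plus 3 SD, cut at about 40% in these data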
Of the large screens only hits and unclear results are named; the others gave an inactive call (follow-up assays come after a bar, where shown); ! = not confirmed by another sample.

CN1C(=O)c2ccccc2NC(=O)[C@]12O[C@@H]2c1cccc(O)c1	BCLXL inh 62, MEX-5 binding -44, MCL1 BIM primary 65 | BCLXL inh confirm 56 | MCL1 BIM confirm 69
Cc1c(NCc2cc(Cl)cc(Cl)c2O)c(=O)n(-c2ccccc2)n1C	none
O=C(N/N=C/c1ccncc1)c1cccc(S(=O)(=O)Nc2ccc(Cl)cc2)c1	MCL1 BIM primary 52 | BCLXL inh confirm inactive | MCL1 BIM confirm 74
O=C(COc1cc(F)ccc1[N+](=O)[O-])NCCCc1ccccc1	none
COCCN(C(=O)COC(=O)CCS(=O)(=O)c1ccccc1)c1c(N)n(Cc2ccccc2)c(=O)[nH]c1=O	none (no result: EBV gp42 block)
Cc1ccc(-n2[nH]c(C)c(C=Nc3ccc4[nH]c(=O)[nH]c4c3)c2=O)cc1	none
O=S(=O)([O-])C(c1ccccc1)[n+]1ccccc1 (stereo not drawn)	MCL1 BIM primary 47 (no result: EBV gp42 block) | BCLXL inh confirm inactive | MCL1 BIM confirm inactive
CC(=O)Nc1cccc(-c2csc(C(C)(O)c3ccc(F)c(F)c3)n2)c1 (stereo not drawn)	none (no result: BCLXL inh, GLD-1 TGE inh, EBV gp42 block, MEX-5 binding, MCL1 BIM primary)
COc1ccc(C(=O)OCC(=O)Nc2ncc([N+](=O)[O-])s2)cc1OC	MCL1 BIM primary 74 (no result: EBV gp42 block, MEX-5 binding) | BCLXL inh confirm inactive | MCL1 BIM confirm 58
COc1ccc(/C=C2\CCCc3c2nc2ccccc2c3C(=O)O)cc1OC	BCLXL inh 145, GLD-1 TGE inh 120, EBV gp42 block 105, MEX-5 binding -73, MCL1 BIM primary 159 (no result: eLon inh) | BCLXL inh confirm 170 | MCL1 BIM confirm 191
O=C(O)/C=C/C(=O)NCc1ccccn1	BCLXL inh 51.8, GLD-1 TGE inh 36.4, MCL1 BIM primary 49.8 | BCLXL inh confirm 48.0 | MCL1 BIM confirm 51.6
CN1CCC2(CC1)C1CN(C)CC=C1C(C#N)=C(N)C2(C#N)C#N (stereo not drawn)	BCLXL inh 120.3, EBV gp42 block 75.7!, MEX-5 binding inconclusive, MCL1 BIM primary 139.7 | BCLXL inh confirm 117.4 | MCL1 BIM confirm 145.7
CN(C)C1(CN=Cc2cc(Cl)cc([N+](=O)[O-])c2O)CCCCC1	MCL1 BIM primary 60 (no result: EBV gp42 block) | BCLXL inh confirm inactive | MCL1 BIM confirm inactive
CCOC(=O)Nc1ccc(NCc2ccc(F)cc2)nc1N	BCLXL inh 141, GLD-1 TGE inh 132, MCL1 BIM primary 191 (no result: EBV gp42 block, MEX-5 binding) | BCLXL inh confirm 36 | MCL1 BIM confirm inactive
O=c1[nH]n2c(=O)c3c([nH]c2c1N=Nc1cccc(Cl)c1)CCC3	EBV gp42 block 52.4, MCL1 BIM primary 42.4 | BCLXL inh confirm inactive | MCL1 BIM confirm inactive
O=C(Nc1cccc(S(=O)(=O)NC2=NCCC2)c1)c1cc(-c2ccco2)nc2ccccc12	EBV gp42 block 82.2, MCL1 BIM primary 93.8 | BCLXL inh confirm inactive | MCL1 BIM confirm 74.1
O=C(CSc1nnc(-c2ccco2)c(-c2ccco2)n1)c1ccccc1	MCL1 BIM primary 43.3 | BCLXL inh confirm 43.1 | MCL1 BIM confirm 77.6
CCC(=O)OC1(C)C(=O)C=C2C=C(C3CC3)OC=C2C1=O (stereo not drawn)	BCLXL inh 59, GLD-1 TGE inh 39, MCL1 BIM primary 63 (no result: EBV gp42 block) | BCLXL inh confirm inactive | MCL1 BIM confirm inactive
Cc1cc(-c2nc3ncccc3o2)ccc1NC(=S)NC(=O)c1ccco1	none
CC(C)C(C(=O)O)N1C(=O)/C(=C/C=C/c2ccco2)SC1=S (stereo not drawn)	BCLXL inh 71, MEX-5 binding -35, MCL1 BIM primary 95 | BCLXL inh confirm 32 | MCL1 BIM confirm inactive
CC(=O)Nc1cccc(-c2cccc3nccn23)c1	none (no result: BCLXL inh, GLD-1 TGE inh, EBV gp42 block, MEX-5 binding, MCL1 BIM primary)
Cc1ccc(CNC(=O)c2cccc3c2C(=O)c2ccc(N4CCOCC4)cc2S3(=O)=O)cc1	none (no result: EBV gp42 block, MEX-5 binding)
CCCCNC(=O)C(C#N)c1nc2ccccc2nc1N1CCN(Cc2ccc3c(c2)OCO3)CC1 (stereo not drawn)	none (no result: BCLXL inh, GLD-1 TGE inh, EBV gp42 block, MEX-5 binding, MCL1 BIM primary)
O=c1[nH]c(C(Cl)Cl)nc2sc3c(c12)CCN(Cc1ccccc1)C3	BCLXL inh 78, EBV gp42 block 56, MCL1 BIM primary 102 | BCLXL inh confirm 56 | MCL1 BIM confirm 78
Cc1ccccc1NC(=O)/C(C#N)=C\c1cccnc1	none
COc1ccc(C(=S)N2CCN(c3ccccc3Cl)CC2)cc1OC	none
COC(=O)CCCC1=CC2=CC(=O)C(C)(OC(=O)C3CCCC3)C(=O)C2=CO1 (stereo not drawn)	BCLXL inh 45, GLD-1 TGE inh 48, MEX-5 binding -27, MCL1 BIM primary 63 (no result: eLon inh) | BCLXL inh confirm 41 | MCL1 BIM confirm 63
COc1cc(NC(=O)NCC2CCN(Cc3ccccc3F)CC2)cc(OC)c1	none (no result: BCLXL inh, GLD-1 TGE inh, EBV gp42 block, MCL1 BIM primary)
COCCn1c(=NC(=O)C2COc3ccccc3O2)sc2cc(S(N)(=O)=O)ccc21 (stereo not drawn)	none
CCc1nc2ccc(C(=O)NCCN3CCNC3=O)cn2c1N(C)Cc1ccc(OC)cc1	none (no result: BCLXL inh, GLD-1 TGE inh, EBV gp42 block, MEX-5 binding, MCL1 BIM primary)
Fc1ccc2nc3c(nc2c1)CCCC3	none (no result: EBV gp42 block)
COC/C=C/C1=CC2=CC(=O)C(C)(OC(=O)c3cnc4ccccc4n3)C(=O)C2=CO1 (stereo not drawn)	BCLXL inh 74.0, GLD-1 TGE inh 58.4, MEX-5 binding -41.6, MCL1 BIM primary 96.2 (no result: EBV gp42 block, eLon inh) | BCLXL inh confirm inactive | MCL1 BIM confirm 55.5
Cc1cc(C(=O)NN)n[nH]1	MCL1 BIM primary 56.1 | BCLXL inh confirm inactive | MCL1 BIM confirm inactive
CCC1(C(=O)OC)NC(c2ccccc2OC)C2C(=O)N(C)C(=O)C21 (stereo not drawn)	BCLXL inh 58, MCL1 BIM primary 58 | BCLXL inh confirm inactive | MCL1 BIM confirm inactive
CC1CCC(C(C)C)C(OC(=O)CSc2nccc(=O)[nH]2)C1 (stereo not drawn)	none
CC1=CC(=Nc2c(C)n(C)n(-c3ccccc3)c2=O)C=C(C)C1=O	none
CO/N=C/C1CCN(c2ncc(C(F)(F)F)cc2Cl)C1=O (stereo not drawn)	none
N#CC1=C(N)Oc2cc(O)c(Cl)cc2C1c1ccccc1F (stereo not drawn)	BCLXL inh 78, GLD-1 TGE inh 59, MEX-5 binding -46, MCL1 BIM primary 57 (no result: EBV gp42 block) | BCLXL inh confirm 91 | MCL1 BIM confirm 118
